Inconclusive results are not listed. A number with no mark means an inactive call. Calls follow the shape of the dose curve; as a rule, active = well fitted curve in either direction with a large enough effect (not every such curve was filed as active); inconclusive = small, poorly fitted or top-dose-only effect, or another doubt; inactive = flat fitted curve, though single readings scatter.
Test: AP1 Signaling Pathway (AID 357);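 also: ME-180 reporter cells stimulated with EGF at its EC50 level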
Settings: ME-180 (cervical carcinoma) AP-1-bla reporter, EGF-induced, beta-lactamase ratio, 5 h; at 17.2 µM (top of the series) unless noted
Outline: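 First, ME-180 AP-1-bla cells were cultured overnight at 37 °C in low-serum Opti-MEM. Next, titrated compounds with EC50 EGF were incubated 5 hours. Finally, CCF4 was added for 2.5 hours and the 460/530 nm ratio recorded.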
% is scaled to controls: 0 for no effect and ±100 for the full control effect.

Compound | activity change, negative = inhibition [%]
COC(=O)c1ccc(N2C(=O)CC(N3CCN(C(=O)c4ccco4)CC3)C2=O)cc1 (stereo not given) | 3.9
COC(=O)c1cc(Br)c(=O)n(Cc2ccco2)c1 | 10.7
CC(=O)c1c(OCC(=O)O)ccc2c(C)cc(=O)oc12 | 15
COc1cccc(C2C(C(=O)c3cccs3)=C(O)C(=O)N2c2cc(C)on2)c1 (stereo not given) | -6.29
CCn1cc(C(=O)NCC2CCCO2)c(=O)c2cc(F)c(N3CCN(C)CC3)cc21 (stereo not given) | -11.4
C(=N\n1cnnc1)/c1cccc(Oc2ccccc2)c1 | -3.86
CC1(C)CNC(=O)c2sc(N3CCOCC3)nc2C1 | -10.8
COc1cc(-n2c3nc4ccccc4nc3c3c(=O)n(Cc4ccco4)cnc32)cc(OC)c1OC | -7.36
COc1ccccc1-n1c(N)c(C(=O)NCC2CCCO2)c2nc3ccccc3nc21 (stereo not given) | 19.4
O=C(NCCC1=CCCCC1)c1ccc(=O)oc1 | -16
Cc1ccc(OCC(=O)NCC(=O)n2nc(C)cc2C)cc1 | -4.61
COc1ccc2[nH]c(C)c(C(=O)CN3CCc4cc(OC)c(OC)cc4C3)c2c1 | -11.9
COc1cc(C(=O)Nc2nccs2)cc(OC)c1OC | 12.8
COc1ccc(OCC(=O)OCCN(C)C)cc1 | 7.78
O=C(O)c1cc2n(n1)C(C(F)(F)F)CC(c1ccccc1)N2 (stereo not given) | 3.84
O=C(NCCCn1ccnc1)C(Cc1ccccc1)N1C(=O)c2ccccc2C1=O (stereo not given) | -14.7
Cc1nnc2n(Cc3ccccc3)c(=O)c3c4c(sc3n12)CN(Cc1ccccc1)CC4 | 3.27
COc1ccc(N/C(=N\c2nc(C)cc(C)n2)NC(=O)C(C)C)cc1OC | -12.4
CN1C(=O)NC(NC(=O)c2ccco2)(C(F)(F)F)C1=O (stereo not given) | 3.54
Cc1ccc(C(=O)NCC(C)(C)O)cc1 | 9.77

Compound | activity change, negative = inhibition [%]
Cc1ccc(N(CC(=O)O)C2SC(=O)NC2=O)cc1 (stereo not given) | 12.3
CC(C)N1CCc2c(sc(N)c2C#N)C1 | 5.12
CC1(c2ccco2)NC(=O)NC1=O (stereo not given) | 5.26
CCCSc1nc(C)c(CC(=O)OCC)c(=O)[nH]1 | -4.57
C/C(=N\O)c1c(C)c2ccccc2n1C | 2.06
CN1CC(=O)Nc2ccc(F)cc2C1=O | 13.4
O=C(c1coc(=O)c(Br)c1)N1CCOCC1 | 6.25
C=CCN(C(=O)CCC(=O)O)C1CC(=O)N(c2ccc(OCCC)cc2)C1=O (stereo not given) | 3.6
CC(C)OC(=O)c1sc2nc3c(cc2c1N)C(=O)CCC3 | -5.75
c1cncc(Oc2cccc(Oc3cccnc3)c2)c1 | -6.49
CC1(C)Cc2[nH]c(=O)c(C#N)cc2CS1 | 19.5
COC(=O)c1ccc(C2/C(=C(/O)c3ccc(OC)cc3)C(=O)C(=O)N2c2cc(C)on2)cc1 (stereo not given) | -14
Nc1nonc1-c1noc(N2CCOCC2)n1 | 4.65
COc1ccc(C2=CC(c3cccc(OC)c3)n3nnnc3N2)cc1 (stereo not given) | -24.4
CCOC(=O)c1[nH]c2cc3c(cc2c1NC(=O)CN1CC(C)CC(C)C1)OCO3 (stereo not given) | -14.1
CCc1cc2c(=O)c(-c3cscn3)coc2c(CN(C)C)c1O | 26.5
Cc1c(C=NCCOCc2ccccc2)cnn1C | -2.81
Cc1cc(=O)oc(C)c1C(=O)NCCNC(=O)c1c(C)cc(=O)oc1C | 7.25
CC(C)(C#N)C(C)(C)c1nn[nH]n1 | 6.02
N/C(=N\S(=O)(=O)c1ccc(Cl)s1)c1ccccc1 | -2.33
